# Screen size: about 2,300 compounds; about 1,500 (65%) were called active. So high a share suggests a set chosen from earlier hits. A selection follows. A number with no mark means an inactive call.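 How the source made its calls: active means mean inhibition over three repeats above a set limit taken from the earlier primary screen (cut at about 30% in these data); inactive means the rest.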
# Molecular target: Platelet-activating factor acetylhydrolase 2, cytoplasmic (Homo sapiens) (UniProt Q99487)
# Experiment: PAFAH2 enzyme inhibitors, confirmation, biochemical, fluorescence polarization, human (AID 493030);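 further: inhibitor blocks binding of rhodamine activity probe so polarization falls; 0% = enzyme with DMSO and 100% = wells lacking PAFAH2 protein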
# Details: recombinant PAFAH2, FP-rhodamine activity probe, at 3.39 µM, active compounds read high
row,Compound,inhibition
1,CC(=O)Oc1ccc(-c2nc3c(C)cccc3c(=O)o2)cc1,23.6%
2,COc1ccc(S(=O)(=O)N2CCOCC2)cc1NC(=O)Cc1c(F)cccc1Cl,24.1%
3,O=C(COC(=O)C12CC3CC(CC(O)(C3)C1)C2)NC12CC3CC(CC(C3)C1)C2,77.7% (active)
4,O=C(COC(=O)c1cccs1)NCc1cccs1,45.9% (active)
5,Oc1oc(-c2ccccc2Br)nc1/C=N/c1ccccn1,52.6% (active)
6,COc1cc(/C=C/C(=O)OCC(=O)NCCCc2ccccc2)ccc1O,35.2% (active)
7,COc1ccc(C2=NN(c3nc4ccccc4s3)C(=O)C2)cc1,46.9% (active)
8,COCCNC(=O)/C(C#N)=C/c1cccc(OCc2ccccc2)c1,12%
9,NC(=O)Nc1ccc(C(=O)OCC(=O)NC2CCCc3ccccc32)cc1 (stereo not drawn),67.4% (active)
10,COc1ccccc1Nc1nc(N)nc(CSC(=S)N2CCOCC2)n1,26.7%
11,Cc1ccc(Cl)cc1NC(=O)COC(=O)C1CCCCC1,17.7%
12,COc1ccc(NC(=O)CC(NC(C)c2ccccc2)C(=O)O)cc1 (stereo not drawn),1.53%
13,CCc1c(SCCC(=O)O)nc2ccccc2c1C,-1.24%
14,COc1cc(NC(=O)COC(=O)c2ccc([N+](=O)[O-])s2)cc(OC)c1OC,35.9% (active)
15,CC(=O)Nc1ccc(C(=O)OCC(=O)Nc2ccc([N+](=O)[O-])cc2C(F)(F)F)cc1,34.5% (active)
16,O=C(COC(=O)/C=C/c1ccc(S(=O)(=O)N2CCCCCC2)cc1)NCc1ccccc1Cl,24.4%
17,O=C(COC(=O)c1cccs1)Nc1ccccc1Cl,55.6% (active)
18,Nc1ccc(C(=O)OCC(=O)NC2CCCc3ccccc32)cc1[N+](=O)[O-] (stereo not drawn),52.2% (active)
19,Cc1ccc(/C=C/C(=O)OCC(=O)Nc2cccnc2Cl)cc1,23.7%
20,Cc1cc(C)cc(NC(=O)COC(=O)c2cc(C)oc2C)c1,61.5% (active)
21,O=C(COC(=O)c1ccc2c(c1)OCCO2)NCc1ccccc1,45.8% (active)
22,O=C(Nc1nnc(SCc2ccccc2Cl)s1)c1cccc([N+](=O)[O-])c1,22.6%
23,O=C(COC(=O)c1n[nH]c2ccccc12)Nc1ccccc1Br,38.6% (active)
24,O=C(COC(=O)/C=C/c1ccc(OC(F)F)cc1)NC1CCCCC1,62.1% (active)
25,O=C(COC(=O)c1ccc([N+](=O)[O-])o1)NC12CC3CC(CC(C3)C1)C2,46.4% (active)

row,Compound,inhibition
1,O=C(COC(=O)c1n[nH]c2ccccc12)NCc1ccccc1,28.3%
2,COc1ccc(S(=O)(=O)N2CCOCC2)cc1NC(=O)CC1CC2CCC1C2 (stereo not drawn),60.8% (active)
3,CC(NC(=O)COC(=O)c1ccc2c(c1)OCO2)c1ccccc1 (stereo not drawn),45.8% (active)
4,Clc1ccccc1CSc1nnc(-c2ccco2)c(-c2ccco2)n1,16.4%
5,O=C(COC(=O)c1cccnc1Cl)NC12CC3CC(CC(C3)C1)C2,74.8% (active)
6,O=C(OCc1cn(-c2ccc(Cl)c(Cl)c2)nn1)c1ccccc1Cl,43.1% (active)
7,O=C(Nc1nnc(SCc2c(Cl)cccc2Cl)s1)c1cccc([N+](=O)[O-])c1,52% (active)
8,O=C(COC(=O)c1ccccc1Cl)NC1CCCCCCC1,70.3% (active)
9,CCc1ccc(C(=O)OCC(=O)Nc2cccc(S(=O)(=O)NC3=NCCCCC3)c2)cc1,51.8% (active)
10,CC(=O)Nc1ccc(NC(=O)COC(=O)c2ccccc2C(=O)c2ccccc2)cc1,18.4%
11,COc1ccc(/C=C/C(=O)OCC(=O)NC2CCCCCC2)cc1OC,79.4% (active)
12,COc1cc(/C=C/C(=O)OCC(=O)Nc2cccc(Oc3ccccc3)c2)ccc1O,61.8% (active)
13,CCS(=O)(=O)c1ccc(O)c(NC(=O)COc2ccc(Cl)cc2)c1,60.8% (active)
14,O=C(COC(=O)/C=C/c1cccs1)NC1CCCCC1,87.9% (active)
15,CC1=NN(c2ccc(Cl)c(C(=O)O)c2)C(=O)/C1=C/c1ccc(-c2ccccc2[N+](=O)[O-])o1,27.5%
16,COc1cccc(NC(=O)COC(=O)/C=C/c2ccco2)c1,77.9% (active)
17,COc1cccc(C(=O)n2ccc(-c3cccs3)n2)c1,11.4%
18,CC(C)(C)c1ccc(/C=C2\Oc3c(ccc(O)c3CN3CCN(CCO)CC3)C2=O)cc1,66.7% (active)
19,COc1ccc(C(=O)ON=C2c3ccccc3-c3ccccc32)cc1OC,68.7% (active)
20,O=C(COC(=O)C1CCCCC1)Nc1ccc([N+](=O)[O-])cc1,40.8% (active)
21,C=CCOc1ccc(/C=C/C(=O)OCC(=O)NC2CCCCCC2)cc1,77.1% (active)
22,O=C(NNC(=O)c1ccccc1O)c1ccccc1O,20.3%
23,Cn1cccc1C(=O)OCC(=O)c1ccc(Br)s1,21%
24,Cc1cc(C(=O)OCC(=O)Nc2ccccc2Cl)c(C)o1,31.5% (active)
25,CC(=O)c1c(C)[nH]c(C(=O)OCC(=O)NCCC(C)C)c1C,22.4%

row,Compound,inhibition
1,O=C(Nc1nnc(SCc2c(Cl)cccc2Cl)s1)C1CCCO1 (stereo not drawn),24%
2,O=C(ON=C1CCN(S(=O)(=O)c2ccccc2)CC1)c1ccc(Cl)cc1,87.2% (active)
3,Cc1ccc(-c2nc3c(cnn3-c3ccccc3)c(=O)o2)cc1,44% (active)
4,O=C(COC(=O)c1ccc2ncsc2c1)Nc1ccc(Cl)cc1,76.2% (active)
5,Cc1oc2cc(Br)c(O)c(Br)c2c1C(=O)c1ccccc1,49.5% (active)
6,COCC1CCN(C(=O)c2ccc3oc(Cc4ccccc4)nc3c2)C1 (stereo not drawn),40.8% (active)
7,Cc1ccc(/C=C/C(=O)OCC(=O)NCc2ccc(Cl)cc2)o1,42.2% (active)
8,Cc1ccc(F)cc1S(=O)(=O)Nc1cccc(C(=O)N2CCCC(C(N)=O)C2)c1 (stereo not drawn),12.6%
9,N#Cc1ccccc1Sc1ccccc1C(=O)OCC(=O)NC1CCCCC1,21.3%
10,COc1ccc(/C=N/N(C)C2=NS(=O)(=O)c3ccccc32)cc1OC,9.39%
11,O=C(COC(=O)/C=C/c1ccc(Br)o1)Nc1cccc(S(=O)(=O)N2CCOCC2)c1,26.4%
12,Cc1cc(C(=O)OCC(=O)Nc2ccc(F)c(F)c2)c(C)o1,74.4% (active)
13,O=C(COC(=O)c1ccccc1)Nc1cccc(S(=O)(=O)N2CCOCC2)c1,33.4% (active)
14,CCOC(=O)CCCN1CC(O)=C(c2nc3ccccc3s2)C1=N,28.1%
15,COc1ccc(/C=C/C(=O)OCC(=O)NCc2cccs2)cc1OC,56.9% (active)
16,O=C(COC(=O)c1ccc(F)cc1)Nc1ccc2c(c1)OCO2,72.8% (active)
17,O=C(COC(=O)c1ccco1)Nc1ccc(Cl)cn1,33.1% (active)
18,COc1ccc(C(=O)OCC(=O)c2ccc(Cl)s2)c(OC)c1OC,73.5% (active)
19,O=c1oc(/C=C/c2ccccc2)nc2ccccc12,79.7% (active)
20,CCN(CC)c1ccc(C(=O)OCC(=O)c2ccco2)cc1,40.6% (active)
21,CS(=O)(=O)c1ccc(Cl)c(NC(=O)COC(=O)c2cccc(S(=O)(=O)N3CCCC3)c2)c1,21.3%
22,Cc1cccc(C(=O)OCC(=O)Nc2ccc(F)cc2)c1,81.4% (active)
23,Cc1ccc2c(c1)C1CN(C)CCC1N2C(=O)c1ccccc1NS(=O)(=O)c1ccc(F)cc1C (stereo not drawn),34.1% (active)
24,COc1ccc(C(=O)OCC(=O)NCCCc2ccccc2)cc1OC,53.5% (active)
25,O=C(COC(=O)c1ccccc1C(=O)c1ccccc1)c1ccco1,33.5% (active)

row,Compound,inhibition
1,COc1cc(C(=O)OCC(=O)NC23CC4CC(CC(C4)C2)C3)cc(OC)c1OC,67.7% (active)
2,Cc1cnc(NC(=O)CSc2c(Cl)cccc2Cl)s1,21.7%
3,CCc1ccc(C(=O)OCC(=O)NCC(F)(F)F)cc1,51.9% (active)
4,COc1ccc(C(=O)OCC(=O)NCC2CCCCC2)cc1S(=O)(=O)N1CCCc2ccccc21,60.8% (active)
5,Cc1ccc2c(=O)oc(N(C)C)nc2c1,38.2% (active)
6,COc1ccc(C(=O)O/N=C(\N)Cc2ccc(Cl)cc2Cl)cc1OC,80.9% (active)
7,O=C(COC(=O)/C=C/c1cccc(Cl)c1)NCc1cccs1,35% (active)
8,CC(C)CNC(=O)COC(=O)/C=C/c1ccco1,70.3% (active)
9,COc1ccc(S(=O)(=O)N2CCOCC2)cc1NC(=O)Cc1coc2cc(C)ccc12,46.8% (active)
10,O=C(COC(=O)C1CC2C=CC1C2)Nc1ccccc1 (stereo not drawn),69.6% (active)
11,CN(C)S(=O)(=O)c1cccc(NC(=O)COC(=O)/C=C/c2cccs2)c1,58.5% (active)
12,O=C(c1cccnc1)N(c1cc2sc(=O)oc2c2ccccc12)S(=O)(=O)c1ccccc1,25%
13,Cc1ccc(NC(=O)COC(=O)C2C3CC4OC(=O)C2C4C3)cc1Cl (stereo not drawn),76% (active)
14,COc1ccc(OC)c(/C=C/C(=O)OCC(=O)Nc2ccc3c(c2)OCCO3)c1,48.2% (active)
15,Cc1cc(C(=O)COC(=O)C2CC2)c(C)n1-c1ccc(F)cc1,36.1% (active)
16,Cc1cc(C(=O)NNC(=O)c2ccccc2O)c(C)o1,23.2%
17,CC1CC1C(=O)OCC(=O)Nc1cccc(F)c1 (stereo not drawn),83.6% (active)
18,CCC1OC(c2ccc([N+](=O)[O-])cc2)=Nc2ccccc21 (stereo not drawn),13.7%
19,CCOc1ncccc1C(=O)OCC(=O)Nc1cccc(S(=O)(=O)N2CCCCCC2)c1,57.6% (active)
20,O=c1[nH]n(-c2ccc([N+](=O)[O-])cc2)c(=O)c2ccccc12,32.6% (active)
21,O=c1oc(-c2ccco2)nc2sc3c(c12)CCCCC3,34.2% (active)
22,CCC(C)c1ccc(NC(=O)COC(=O)C2CCCC2)cc1 (stereo not drawn),21.6%
23,Cc1c(Cl)cnc(NC(=O)COC(=O)C2CCCC2)c1Cl,15.8%

# Source: PubChem BioAssay AID493030 (The Scripps Research Institute Molecular Screening Center, 2011)
